From PubChem BioAssay (NCATS)
Inconclusive results are not listed. The source made the active and inactive calls. Unless noted, calls follow the shape of the dose curve; as a rule, active = well fitted curve in either direction with a large enough effect (not every such curve was filed as active); inconclusive = small, poorly fitted or top-dose-only effect, or another doubt; inactive = flat fitted curve, though single readings scatter.

Columns and labels:
[1] = AP1 Signaling Pathway (AID 357); conditions: ME-180 AP-1-bla reporter, EGF-induced, beta-lactamase ratio, 5 h; at 17.2 µM (top of the series) unless noted;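 also: ME-180 reporter cells stimulated with EGF at its EC50 level; % is scaled to controls: 0 for no effect and ±100 for the full control effect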
Outline: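 AP-1-bla ME-180 cells, Opti-MEM + 0.5% dialyzed FBS, plated overnight 37 °C. Cpd titration + EC50 EGF, 5 h 37 °C. CCF4 2.5 h RT; ex 405, em 460/530 ratio → %activity, AC50.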

[2] = NFAT Signaling Pathway (AID 444); conditions: Jurkat NFAT-bla M1, carbachol, beta-lactamase ratio, 5 h; at 17.2 µM (top of the series) unless noted;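 also: carbachol stimulus at about its EC50 of 1 µM final; % is scaled to controls: 0 for no effect and ±100 for the full control effect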
Outline: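 Read-out: CCF4 FRET ratio (460 nm/530 nm) after 1 h RT dye loading, used for %activity and AC50 from titration series. Cells: Jurkat NFAT-β-lactamase/M1 line, treated with compound plus 1 uM carbachol for 5 h, 37 °C.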

[3] = Stat Signaling Pathway (AID 446); conditions: ME-180 SIE beta-lactamase reporter, IL-6 stimulated, 5 h; at 17.2 µM (top of the series) unless noted;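 also: ME-180 cervical cancer cells given 40 pM IL-6 alongside compound; SIE-controlled beta-lactamase reporter measured as 460/530 nm FRET emission ratio; % is scaled to controls: 0 for no effect and ±100 for the full control effect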
Outline: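 Screening format detects activators and inhibitors alike: ME-180 SIE-bla cells stimulated at 40 pM IL-6 for 5 hrs with compound, then dual-emission beta-lactamase read at 405 nm excitation.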

[4] = molecular target: Glucocorticoid receptor (Homo sapiens) (UniProt P04150); assay: GR-GFP Redistribution (AID 450;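 active = compounds whose dose series gives a full or clear partial fitted curve of increased nuclear translocation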; also: potency is read from the fitted curve at half-maximal effect)
Glucocorticoid receptor (Homo sapiens), sequence (P04150 whole entry, looked up): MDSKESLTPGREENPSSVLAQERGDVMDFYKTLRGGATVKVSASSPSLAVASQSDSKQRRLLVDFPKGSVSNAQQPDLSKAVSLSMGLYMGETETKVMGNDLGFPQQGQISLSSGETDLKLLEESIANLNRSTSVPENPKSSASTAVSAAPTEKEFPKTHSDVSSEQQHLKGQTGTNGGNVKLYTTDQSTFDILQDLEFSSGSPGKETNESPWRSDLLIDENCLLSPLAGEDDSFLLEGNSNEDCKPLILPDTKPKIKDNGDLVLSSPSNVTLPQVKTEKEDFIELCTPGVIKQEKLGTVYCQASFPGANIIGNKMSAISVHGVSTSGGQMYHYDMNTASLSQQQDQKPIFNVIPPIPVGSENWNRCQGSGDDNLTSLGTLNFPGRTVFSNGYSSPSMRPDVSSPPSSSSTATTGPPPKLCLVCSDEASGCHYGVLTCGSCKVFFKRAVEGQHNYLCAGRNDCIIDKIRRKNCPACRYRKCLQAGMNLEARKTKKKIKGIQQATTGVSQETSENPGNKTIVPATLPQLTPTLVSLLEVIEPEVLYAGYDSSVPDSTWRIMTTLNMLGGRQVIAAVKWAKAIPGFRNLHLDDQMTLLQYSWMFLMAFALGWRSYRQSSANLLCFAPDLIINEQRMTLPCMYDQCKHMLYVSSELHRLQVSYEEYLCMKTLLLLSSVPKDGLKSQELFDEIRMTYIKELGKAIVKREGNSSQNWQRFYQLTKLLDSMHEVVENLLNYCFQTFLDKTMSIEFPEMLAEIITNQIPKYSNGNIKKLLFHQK

[5] = qHTS Assay for Identification of Small Molecule Agonists for Hypoxia Response Element Signaling Pathway (AID 914; active = well fitted activation curve with a large enough effect in the signal ratio, with a control signal flat, not every such curve was filed as active; the % refers to the signal ratio; also: % of control where 0% means no effect); conditions: ME-180 (cervical carcinoma) HRE-bla reporter, beta-lactamase ratio, CoCl2, 17 h; activation: hits give high values
Outline: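 Cells were plated overnight, pin-dosed with compound in a titration series, co-stimulated with EC50 CoCl2 and incubated 17 hours at 37 degrees Celsius. CCF4 substrate was then loaded, and AC50 values came from the 460nm/530nm ratio.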

[6] = molecular target: 3',5'-cyclic-AMP phosphodiesterase 4B (Homo sapiens) (UniProt Q07343); assay: qHTS Assay for Inhibitors of PDE-IV (AID 607; active = well fitted activation curve with a large enough effect in the main read-out, with a control signal flat, not every such curve was filed as active; also: % of control where 0% means no effect)
3',5'-cyclic-AMP phosphodiesterase 4B (Homo sapiens), sequence (Q07343 whole entry, looked up): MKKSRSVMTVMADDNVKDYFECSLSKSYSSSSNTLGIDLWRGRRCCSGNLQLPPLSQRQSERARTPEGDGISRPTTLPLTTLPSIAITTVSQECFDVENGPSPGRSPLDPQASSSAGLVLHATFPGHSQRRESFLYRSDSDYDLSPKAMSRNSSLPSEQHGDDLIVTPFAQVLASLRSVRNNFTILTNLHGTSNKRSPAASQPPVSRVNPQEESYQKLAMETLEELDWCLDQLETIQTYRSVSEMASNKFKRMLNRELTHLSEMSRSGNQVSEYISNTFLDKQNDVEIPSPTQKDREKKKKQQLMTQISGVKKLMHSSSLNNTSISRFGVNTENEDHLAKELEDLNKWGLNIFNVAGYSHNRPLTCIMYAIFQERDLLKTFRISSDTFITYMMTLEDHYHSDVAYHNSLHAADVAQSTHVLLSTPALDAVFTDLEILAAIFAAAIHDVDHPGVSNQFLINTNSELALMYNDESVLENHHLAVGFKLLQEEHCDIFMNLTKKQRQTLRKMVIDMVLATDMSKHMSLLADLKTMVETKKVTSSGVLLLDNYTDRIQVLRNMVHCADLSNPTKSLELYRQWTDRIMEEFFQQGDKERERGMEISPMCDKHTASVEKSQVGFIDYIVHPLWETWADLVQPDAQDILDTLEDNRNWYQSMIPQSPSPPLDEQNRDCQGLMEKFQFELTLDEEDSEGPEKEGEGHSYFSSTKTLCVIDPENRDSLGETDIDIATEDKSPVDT
Outline: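 The readout is membrane depolarisation from a cAMP-sensing CNG channel, detected with a potential dye at ex 535/em 590. Cells were HEK293-derived (endogenous PDE-IV) at 1000 cells/well, titrated up to 22.9 uM final.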

[7] = molecular target: Guanine nucleotide-binding protein G(i) subunit alpha-1 (Homo sapiens) (UniProt P63096); assay: qHTS Assay for Inhibitors of RGS12 GoLoco Motif Activity (Green Fluorophore) (AID 879; active = well fitted curve in the direction sought with a large enough effect; an effect the other way counts as inactive or inconclusive;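 also: 0% = labeled peptide with Gαi1 and full inhibition = labeled peptide alone without protein; negative values mean loss of peptide binding seen as reduced polarization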)
Guanine nucleotide-binding protein G(i) subunit alpha-1 (Homo sapiens), sequence (P63096 whole entry, looked up): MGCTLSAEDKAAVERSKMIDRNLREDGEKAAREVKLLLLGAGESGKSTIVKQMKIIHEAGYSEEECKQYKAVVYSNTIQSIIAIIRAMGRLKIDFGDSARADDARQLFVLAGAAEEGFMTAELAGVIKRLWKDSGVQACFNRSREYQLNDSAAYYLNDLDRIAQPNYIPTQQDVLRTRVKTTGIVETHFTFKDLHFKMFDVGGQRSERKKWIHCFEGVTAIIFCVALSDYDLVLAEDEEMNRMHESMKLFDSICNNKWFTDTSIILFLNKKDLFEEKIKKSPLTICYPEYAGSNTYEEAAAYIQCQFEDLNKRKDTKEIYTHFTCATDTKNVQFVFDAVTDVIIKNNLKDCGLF
Outline: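 Fluorescence polarization assay: 50 nM Gαi1 with 10 nM FITC-labeled RGS12 GoLoco peptide in 10 mM Tris pH 7.5, 150 mM NaCl, 0.1 mM GDP, 0.05% NP40, 10 min at room temperature with compound.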

[8] = qHTS Assay for Identification of Small Molecule Agonists for Thrombopoietin (TPO) Signaling Pathway (AID 917; active = well fitted curve in the direction sought with a large enough effect; an effect the other way counts as inactive or inconclusive; also: % is scaled to controls: 0 for no effect and ±100 for the full control effect)
Outline: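 Activators of TPO signaling were sought in murine Ba/F3 cells transfected with the human receptor, using a luciferase gene driven by the Glycoprotein IIb promoter; 24-hr compound exposure at 37 C alongside 26 pM TPO, in IL-3-free medium.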

[9] = molecular target: Pyruvate kinase (Leishmania mexicana) (UniProt Q27686); assay: qHTS Validation Assay for Inhibitors of Leishmania Mexicana Pyruvate Kinase (AID 945; active = well fitted curve in the direction sought with a large enough effect; an effect the other way counts as inactive or inconclusive;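 also: 0% = DMSO only neutral control wells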)
Pyruvate kinase (Leishmania mexicana), sequence (Q27686 2-499 E452W): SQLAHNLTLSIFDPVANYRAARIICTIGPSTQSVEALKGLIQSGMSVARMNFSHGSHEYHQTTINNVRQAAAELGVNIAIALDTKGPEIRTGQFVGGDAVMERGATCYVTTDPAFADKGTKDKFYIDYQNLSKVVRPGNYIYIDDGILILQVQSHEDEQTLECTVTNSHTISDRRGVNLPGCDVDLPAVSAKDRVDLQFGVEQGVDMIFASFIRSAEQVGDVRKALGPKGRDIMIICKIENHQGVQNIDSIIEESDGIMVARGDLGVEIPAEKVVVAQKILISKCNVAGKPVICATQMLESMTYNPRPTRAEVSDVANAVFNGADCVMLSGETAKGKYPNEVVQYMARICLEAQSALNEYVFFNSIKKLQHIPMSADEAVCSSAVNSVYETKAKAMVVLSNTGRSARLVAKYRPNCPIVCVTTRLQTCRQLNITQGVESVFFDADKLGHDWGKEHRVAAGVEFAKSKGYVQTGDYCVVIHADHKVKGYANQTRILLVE
Outline: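 The enzyme is a highly purified E451W mutant of LmPYK used at 0.2 nM. It converts 0.5 mM PEP and 0.1 mM ADP over 1 h at room temperature; product ATP is quantified by luciferase luminescence relative to DMSO controls.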

[10] = molecular target: Pyruvate kinase PKM (Homo sapiens) (UniProt P14618); assay: qHTS Assay for Activators of Human Muscle Pyruvate Kinase (AID 954; active = well fitted curve in the direction sought with a large enough effect, not every such curve was filed as active;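 also: 0% = uninhibited enzyme and -100% = no enzyme or full thiadiazolimine inhibition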)
Pyruvate kinase PKM (Homo sapiens), sequence (P14618 whole entry, looked up): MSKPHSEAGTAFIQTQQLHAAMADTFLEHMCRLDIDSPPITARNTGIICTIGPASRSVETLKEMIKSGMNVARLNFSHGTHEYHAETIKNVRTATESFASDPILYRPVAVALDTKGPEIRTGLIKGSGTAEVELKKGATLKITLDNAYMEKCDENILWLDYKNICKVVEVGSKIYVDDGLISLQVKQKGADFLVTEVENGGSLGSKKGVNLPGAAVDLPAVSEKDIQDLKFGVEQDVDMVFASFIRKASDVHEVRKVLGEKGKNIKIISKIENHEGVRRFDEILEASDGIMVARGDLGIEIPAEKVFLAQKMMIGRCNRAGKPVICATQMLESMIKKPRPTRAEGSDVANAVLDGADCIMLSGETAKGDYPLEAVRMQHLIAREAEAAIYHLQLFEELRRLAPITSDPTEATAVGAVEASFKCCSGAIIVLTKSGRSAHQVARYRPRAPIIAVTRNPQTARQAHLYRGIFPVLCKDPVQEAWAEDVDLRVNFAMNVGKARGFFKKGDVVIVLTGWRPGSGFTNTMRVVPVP
Outline: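 Reaction: 0.1 nM purified PKM2 with 0.5 mM phosphoenolpyruvate and 0.1 mM ADP, room temperature, 1 h. Readout: luciferase-based ATP luminescence after stop reagent. Activators judged against a 0.3 nM enzyme column.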

[11] = molecular target: Alpha-galactosidase A (Homo sapiens) (UniProt P06280); assay: Counterscreen for Glucocerebrosidase Inhibitors: qHTS Assay for Human alpha-Galactosidase at pH 4.5 (AID 992; active = well fitted curve in the direction sought with a large enough effect; an effect the other way counts as inactive or inconclusive; also: 0% is about no effect)
Alpha-galactosidase A (Homo sapiens), sequence (P06280 whole entry, looked up): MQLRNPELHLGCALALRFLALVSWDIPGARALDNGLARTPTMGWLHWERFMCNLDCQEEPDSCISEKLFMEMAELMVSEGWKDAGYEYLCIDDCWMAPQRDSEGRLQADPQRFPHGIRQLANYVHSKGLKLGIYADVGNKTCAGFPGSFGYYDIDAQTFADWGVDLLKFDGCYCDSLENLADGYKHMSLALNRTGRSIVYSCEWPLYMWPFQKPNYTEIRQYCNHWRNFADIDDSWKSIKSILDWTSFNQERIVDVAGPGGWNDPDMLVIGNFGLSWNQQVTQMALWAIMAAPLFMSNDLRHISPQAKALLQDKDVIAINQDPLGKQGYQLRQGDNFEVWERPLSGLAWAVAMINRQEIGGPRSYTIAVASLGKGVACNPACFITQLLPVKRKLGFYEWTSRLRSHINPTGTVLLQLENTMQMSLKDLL
Outline: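 Concentration-response curves (0.7 nM to 77 uM final) were modeled with the Hill equation to give AC50. Reactions: 2 nM enzyme, 80 uM fluorogenic alpha-galactoside, pH 4.5 citric acid buffer, 20 min, room temperature.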

[12] = molecular target: alpha-glucosidase (Oryza sativa, rice) (UniProt Q653V4); assay: Counterscreen for Glucocerebrosidase Inhibitors: qHTS Assay for Rice alpha-Glucosidase at pH 5.0 (AID 997; active = well fitted curve in the direction sought with a large enough effect; an effect the other way counts as inactive or inconclusive;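 also: 0% = full activity with enzyme and -100% = basal without enzyme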)
Outline: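 Rice alpha-glucosidase (4 nM final) with 400 uM 4-methylumbelliferyl-alpha-D-glucopyranoside in citrate buffer pH 5.0, 20 min at room temperature, stopped at pH 10; fluorescence 365/440 nm, compounds 0.7 nM–77 uM, AC50 from Hill fits.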

CCC(=O)N(Cc1cccs1)C1CCOC(C)(C)C1 (stereo unspecified)
inactive: activity change, negative = inhibition [1] -6.24% | activity change, negative = inhibition [2] -16.2% | activity, negative = inhibition [3] -2.05% | Potency [4] > 20.6 µM | activation [5] -1.46%

C=C(C)CN(CC)CCC(=O)Nc1ccc(OC)cc1OC
inactive: activity change, negative = inhibition [1] -7.43% | activity change, negative = inhibition [2] 3.18% | activity, negative = inhibition [3] 6.14% | Potency [4] > 20.6 µM | activation [5] -8.71%

CCOc1ccc(NC(=O)CSC2=C(C#N)C(c3ccc4c(c3)OCO4)CC(=O)N2)cc1 (stereo unspecified)
inactive: activity change, negative = inhibition [1] -17.2% | activity change, negative = inhibition [2] -5.95% | activity, negative = inhibition [3] -3.62% | Potency [4] > 20.6 µM | activation [5] -0.0576%

CC(=O)[C@@]1(O)CC[C@@H]2[C@@H]3CCC4=CC(=O)CC[C@@]4(C)[C@H]3CC[C@]21C
active: Potency [4] 0.162 µM
inactive: activity change, negative = inhibition [1] 4.89% [at 38 µM] | activity change, negative = inhibition [2] -13.4% [at 38 µM] | activity, negative = inhibition [3] -11.8% [at 38 µM] | Potency [6] | outcome [7] | Potency [8] | Potency [9] | outcome [10] | outcome [11] | outcome [12]

CN(CCNC(=O)c1ccc(/C=N/O)nc1)Cc1ccccc1
inactive: activity change, negative = inhibition [1] 0.297% | activity change, negative = inhibition [2] -21.1% | activity, negative = inhibition [3] -0.957% | Potency [4] > 20.6 µM | activation [5] 9.65%

Cc1cccc(N2CC(=O)N(c3cccc(C)c3)CC2=O)c1
inactive: activity change, negative = inhibition [1] 5.22% | activity change, negative = inhibition [2] 5.99% | activity, negative = inhibition [3] 0.983% | Potency [4] > 20.6 µM | activation [5] 1.3%

CC(C)(C)C1=Nn2c(nnc2-c2ccccn2)SC1
inactive: activity change, negative = inhibition [1] 4.11% | activity change, negative = inhibition [2] 0.351% | activity, negative = inhibition [3] 4.69% | Potency [4] > 20.6 µM | activation [5] -1.04%

Cc1cc(C(F)(F)F)c(C#N)c(SCC(=O)NC2CC2)n1
inactive: activity change, negative = inhibition [1] 19.7% | activity change, negative = inhibition [2] -9.19% | activity, negative = inhibition [3] 1.05% | Potency [4] > 20.6 µM | activation [5] 16.3%

COC(=O)c1sc(NC(C)=O)c(C(=O)OC)c1C
inactive: activity change, negative = inhibition [1] 2.69% | activity change, negative = inhibition [2] 2.63% | activity, negative = inhibition [3] 1.36% | Potency [4] > 20.6 µM | activation [5] 21.1%

COc1ccccc1NC(=O)Nc1nnc(C(C)C)s1
inactive: activity change, negative = inhibition [1] -4.89% | activity change, negative = inhibition [2] 20.9% | activity, negative = inhibition [3] -3.37% | Potency [4] > 20.6 µM | activation [5] 10.4%

Cc1cccc(OCC(=O)NCC(=O)n2nc(C)cc2C)c1
inactive: activity change, negative = inhibition [1] 2.67% | activity change, negative = inhibition [2] 12.1% | activity, negative = inhibition [3] 4.06% | Potency [4] > 20.6 µM | activation [5] 14.3%

CCCCOC(=O)Nc1ccc(S(=O)(=O)Nc2nc(C)cc(C)n2)cc1
inactive: activity change, negative = inhibition [1] -5.25% | activity change, negative = inhibition [2] -8.58% | activity, negative = inhibition [3] -5.4% | Potency [4] > 20.6 µM | activation [5] -6.31%
